This note sets out measurements from PubChem BioAssay (NCATS).

Holding throughout (experiment): qHTS profiling for inhibitors of Plasmodium falciparum proliferation (AID 504749); also: nearly all actives have a fitted effect of over 60% in size
What all share (details): P. falciparum in erythrocytes, SYBR Green DNA, 72 h; series mostly up to 28.7 µM

One assay deals with CP286. The procedure, abridged:
(§1)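 P. falciparum-infected erythrocytes (0.3% parasitemia, 2.5% hematocrit final) were exposed to compounds for 72 h at 37 C in 5% CO2, then lysed with SYBR Green buffer overnight at room temperature; parasite DNA fluorescence was normalized to artemisinin and DMSO controls.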

The next assay deals with CP291. The procedure, abridged:
as §1

Another assay deals with CP297. The procedure, abridged:
as §1

For a further assay, the system named is CP305. The procedure, abridged:
as §1

The next assay relates to CP315. The essentials: as §1
The subject of another assay is CP325. The essentials: as §1
For the next assay, the system named is CP329. The procedure, abridged: as §1
The subject of another assay is CP335. The procedure, abridged:
as §1

The next assay deals with DFO2036. The essentials:
as §1

A further assay concerns DIV14. The procedure, abridged: as §1

Results filed as inconclusive are left out. Active and inactive are the calls of the source. Calls follow the shape of the dose curve; as a rule, active = well fitted inhibition curve with a large enough effect; inconclusive = small, poorly fitted or top-dose-only effect; inactive = flat fitted curve, though single readings scatter.
Potency is read from the fitted curve at half-maximal effect.

On to `CCCN[C@H]1CCc2nc(N)sc2C1`, for which the Potency result with CP286, in the assay on CP291, in the assay with CP297, in the assay on CP305, with CP315 and in the assay on CP325 was “inactive” in each case. In addition, the Potency entry with CP329, in the assay with CP335, in the assay with DFO2036 and with DIV14 was “inactive” throughout.
Take `CC(C)(C#N)c1cc(Cn2cncn2)cc(C(C)(C)C#N)c1`: the Potency result in the assay with CP286, in the assay with CP291, in the assay with CP297, in the assay on CP305, in the assay with CP315 and in the assay on CP325 was “inactive” each time. Moreover, the Potency entry in the assay on CP329, with DFO2036 and with DIV14 was “inactive” throughout.
`CNS(=O)(=O)Cc1ccc2[nH]cc(CCN(C)C)c2c1`: the Potency result with CP286, in the assay on CP291, in the assay on CP297, in the assay on CP305, with CP315 and in the assay with CP325 was “inactive” each time. The Potency entry in the assay with CP329, with DFO2036 and in the assay on DIV14 was “inactive” in each case.
On to `CC(=O)Oc1ccccc1C(=O)Nc1ncc([N+](=O)[O-])s1`, for which the Potency was 12600 nM (active) in the assay with CP286 and 13500 nM (active) in the assay on DIV14. For the same compound, the Potency result in the assay with CP291, in the assay on CP297, in the assay with CP305, in the assay on CP315, in the assay with CP325 and with CP329 was “inactive” throughout. Also, the Potency entry in the assay on DFO2036 is “inactive”.
Regarding `CC(C)OC(=O)C(C(=O)OC(C)C)=C1SC=CS1`, the Potency entry with CP286, in the assay with CP291, in the assay with CP297, in the assay on CP305, in the assay on CP315 and in the assay with CP325 was “inactive” throughout. The Potency result with CP329 and in the assay on DFO2036 was “inactive” each time.
As for `Cc1cccc(Nc2ccncc2S(=O)(=O)NC(=O)NC(C)C)c1`, the Potency result in the assay with CP286, with CP291, with CP297, with CP305, in the assay with CP315 and in the assay with CP325 was “inactive” each time. Moreover, the Potency result in the assay with CP329, in the assay with CP335, in the assay with DFO2036 and in the assay with DIV14 was “inactive” throughout.
With `C1CCC(C(CC2CCCCN2)C2CCCCC2)CC1` (centres undefined), the Potency is 3980 nM (active) in the assay with CP286; 12000 nM (active) in the assay with CP291; 13500 nM (active) with CP297; 9530 nM (active) in the assay with CP335; 11200 nM (active) in the assay on DFO2036; 3790 nM (active) in the assay with DIV14.
For the compound `COc1ccc(-c2ccc3cc(C(=O)O)ccc3c2)cc1C12CC3CC(CC(C3)C1)C2`, the Potency result with CP286, in the assay on CP291, in the assay on CP297, in the assay on CP305, in the assay on CP315 and in the assay on CP325 was “inactive” in each case. The Potency entry in the assay on CP329, in the assay with CP335, in the assay with DFO2036 and with DIV14 was “inactive” in each case.
`CC(C)(Sc1cc(C(C)(C)C)c(O)c(C(C)(C)C)c1)Sc1cc(C(C)(C)C)c(O)c(C(C)(C)C)c1`: the Potency in the assay on CP286 was 3980 nM (active); with CP335, 3610 nM (active). Also, the Potency result in the assay on CP291, in the assay on CP297, in the assay with CP305, in the assay with CP325, in the assay on CP329 and in the assay with DFO2036 was “inactive” each time. The Potency entry with DIV14 is “inactive”.
Consider `Nc1ccc(S(=O)(=O)Nc2ccccn2)cc1`, for which the Potency entry in the assay on CP286, in the assay with CP291, with CP297, in the assay on CP305, in the assay on CP315 and with CP325 was “inactive” throughout. Further, the Potency result in the assay with CP329, in the assay on CP335, with DFO2036 and in the assay on DIV14 was “inactive” each time.
Turning to `CC[C@H](C)C(=O)O[C@H]1C[C@@H](C)C=C2C=C[C@H](C)[C@H](CC[C@@H]3C[C@@H](O)CC(=O)O3)[C@H]21`, the Potency result in the assay with CP286, in the assay on CP291, in the assay on CP297, with CP305, in the assay on CP315 and in the assay with CP325 was “inactive” in each case. Further, the Potency result in the assay on CP329, in the assay with DFO2036 and in the assay with DIV14 was “inactive” each time.
Turning to `Nc1nc(N)nc(-c2cc(Cl)ccc2Cl)n1`, the Potency result in the assay on CP286, in the assay with CP291, in the assay with CP297, in the assay with CP305, in the assay on CP315 and with CP325 was “inactive” each time. Also, the Potency result in the assay with CP329, in the assay on CP335, in the assay with DFO2036 and in the assay with DIV14 was “inactive” throughout.
As to `N=C(N)c1ccc(OCCCCCOc2ccc(C(=N)N)cc2)cc1`, the Potency is 1120 nM (active) with CP286; 1200 nM (active) in the assay on CP291; 601 nM (active) in the assay with CP297; 536 nM (active) in the assay on CP305; 1350 nM (active) with CP315; 1070 nM (active) in the assay with CP325. For the same compound, the Potency with CP329 was 849 nM (active); in the assay with CP335, 1350 nM (active); in the assay on DFO2036, 1000 nM (active); in the assay with DIV14, 269 nM (active).
In the case of `O=c1cc(O)c(Cl)c[nH]1`, the Potency result in the assay on CP286, in the assay on CP291, in the assay with CP297, with CP305, in the assay with CP315 and in the assay with CP325 was “inactive” throughout. Besides, the Potency entry in the assay with CP329, in the assay on CP335, in the assay on DFO2036 and with DIV14 was “inactive” throughout.
Consider `CCc1cc(C(N)=S)ccn1`, for which the Potency entry in the assay with CP286, in the assay with CP291, in the assay with CP297, with CP305, in the assay on CP315 and with CP325 was “inactive” in each case. For the same compound, the Potency result in the assay with CP329, in the assay on CP335, in the assay on DFO2036 and in the assay with DIV14 was “inactive” each time.
